Assay outcomes: PubChem, Broad Institute
A selection: hits, their analogues and other compounds. The true share with any hit is near 3.8%.
HSF1 inh: HSF1 inhibitors in luciferase reporter cells, primary screen, cell-based, NIH3T3, luminescence; AID 2098, 2009; NIH3T3-HGL HSE-luciferase, MG132-induced, luminescence 8 h; active compounds read low; 300,000 compounds, 0.77% hits; activity change, negative = inhibition, % at 7.5 µM (by protocol);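 active means more than half of replicate wells show activity change below -50%, luminescence cut by over half; inconclusive means some wells, but at most half, below -50%; inactive means no replicate well below -50%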;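 further: luciferase reports HSF-1 transcriptional activity via heat shock element; 0% = median of DMSO wells and -100% = zero luminescence signal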
HSF1 activator: HSF-1 activators, primary screen, NIH3T3-HGL cells, MG132 stress, luminescence, single point; 300,000 compounds, 1.7% hits; activation, % at 9 µM; NIH3T3-HGL HSF-1 luciferase reporter, 8 h; 100% = twice DMSO control signal;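 active means mean replicate activation of at least 50% with a set share of replicates each reaching 50%; inconclusive means only one of those two conditions met; inactive means mean below 50% and too few replicates reaching it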;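 further: 0% = median of the neutral control wells and 100% = twice that signal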
Wnt act: Wnt/beta-catenin pathway activators, primary screen, cell-based, plate reader, single point; Wnt/beta-catenin reporter cell assay, activator; activation, % at 9.35 µM; 300,000 compounds, 1.2% hits; AID 743398, 2014; in the data active means activation above about 30%, passing the limit was not always enough; inconclusive means no clear call, values can overlap the other calls;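 further: 0% = neutral control wells and 100% = positive control wells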
MITF act: activators of MITF-driven TRPM1 promoter reporter, primary screen, cell-based, SK-MEL-5, luciferase, single point; SK-MEL-5 TRPM1-promoter luciferase, 24 h; % of positive control, neutral wells = 0; activation, % at 12.5 µM; 300,000 compounds, 0.75% hits; AID 588334, 2011;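 active means mean activation of at least 80% with every replicate also reaching 80%; inconclusive means mean reaches 80% but some replicate falls short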;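 further: 0% = neutral control wells and 100% = parthenolide positive control wells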
esBAF inh: Bmi1 luciferase reporter increase in mESCs, primary screen, esBAF inhibitor project, mouse ES cells, Bmi1 luciferase knock-in, single point; 350,000 compounds, 2% hits; 24 h; 100% = twice the neutral-well signal; AID 602393, 2012; reporter increase, % at 12.5 µM; in the data active means activation above about 40%; inconclusive means no clear call, values can overlap the other calls;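 further: 0% = median of the plate's neutral control wells and 100% = double that signal; a rise in the Bmi1 reporter signal indicates esBAF inhibition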
An asterisk follows results filed as active; ? = inconclusive; . = no result shown.

SMILES	HSF1 inh	HSF1 activator	Wnt act	MITF act	esBAF inh
COc1ccc(NC(=O)N(C)C[C@H]2Oc3c(NC(=O)C4CCOCC4)cccc3C(=O)N([C@H](C)CO)C[C@H]2C)cc1	.	.	.	.	-1
Cc1noc(C)c1NC(=O)N(C)C[C@H]1Oc2cc(C#CCC3CCCC3)ccc2S(=O)(=O)N([C@@H](C)CO)C[C@H]1C	.	.	.	.	-1
O=C(NCC1CCCO1)c1ccc(/C=N/O)nc1 (stereo not given)	1	-1	-1	.	1
C=CCN=c1scc(-c2ccccc2)n1/N=C/c1ccccn1	38	52*	-3	48	1
N#Cc1nc(Cc2ccccc2)oc1NCc1cccnc1	0	3	.	-1	8
COc1ccc(C(=O)/C=C/Nc2ccccn2)c(OC)c1	35	74*	0	.	.
Cc1nc(C)c(-c2ccc(SCc3ccccc3C)nn2)s1	7	31	9	56	52*
O=C1CCCN1CCCNc1ncnc2c1cnn2-c1ccc(Cl)cc1	8	3	8	24	42*
CC(=O)c1ccc(OCc2cc(C(=O)N3CC[C@@H]4CCCC[C@H]4C3)no2)cc1	6	24	37*	73	69*
O=C(NC(=S)Nn1cnnc1)c1ccccc1Cl	-2	-12	-1	-12	.
CN(C)C(=O)C[C@@H]1C[C@H]2c3cc(NS(C)(=O)=O)ccc3O[C@H]2[C@@H](CO)O1	.	.	.	.	-5
COc1cccc(CN(C(=O)c2cc3ccccc3oc2=O)C2CC2)c1	8	38	?	.	57*
COc1ccc(C(=O)NNC(=S)NC(=O)c2ccc(F)cc2)cc1Br	-9	-6	18	.	.
C[C@@H]1CN([C@H](C)CO)C(=O)Cc2cc(NC(=O)Cc3cn(C)c4ccccc34)ccc2O[C@@H]1CN(C)Cc1ccc(-c2ccccc2)cc1	.	.	.	.	3
CS(=O)(=O)N(CC(=O)NCc1ccccc1)C1CCCCC1	-77*	-83	.	2	0
COCC#Cc1cnc2c(c1)C(=O)N([C@@H](C)CO)C[C@H](C)[C@H](CN(C)C(=O)C1CCCCC1)O2	.	.	.	.	2
S=C(Nc1ccccc1)N1CCCCCC1	26	55*	11	.	15
Cc1ccc(Nc2nc(N)nc(CSc3ncccn3)n2)cc1	31	66*	.	?	26
CCOc1ccc2oc(C(=O)Nc3ccc4c(c3)OCO4)c(C)c2c1	17	31	2	90*	.
O=c1[nH]c2ccccc2cc1CN(Cc1cccnc1)S(=O)(=O)c1ccc([N+](=O)[O-])cc1	28	63*	-2	-8	-11
Cc1noc(C)c1S(=O)(=O)Nc1ccc2c(c1)CC(=O)N([C@H](C)CO)C[C@@H](C)[C@@H](CN(C)CC1CC1)O2	.	.	.	.	-1
COc1ccc(N2CCN(C(=O)[C@H](Cc3c[nH]c4ccccc34)NC(C)=O)CC2)cc1	29	62*	-1	-10	.
O=C1C(Nc2ccccc2)=C(NS(=O)(=O)c2ccccc2)C(=O)c2ccccc21	33	60*	3	-50	.
COc1cccc(NC(=S)N/N=C2\CC3CCC2(C)C3(C)C)c1 (stereo not given)	2	16	4	25	54*
COc1ccc2[nH]c(-c3ccccc3)cc2c1	18	44	46*	106*	?
SMILES	HSF1 inh	HSF1 activator	Wnt act	MITF act	esBAF inh
O=C(Nc1ccc(N2CCOCC2)c(Cl)c1)c1ccc(Cl)cc1	8	27	19	68	45*
Cc1cc(C(=O)COc2ncnc3sccc23)c(C)n1C	18	-7	.	55	55*
O=C(OCn1ncc(Br)c(Br)c1=O)c1ccccc1Cl	-74*	-74	.	-88	.
COc1ccc(COc2cccnc2N)cc1	5	9	5	24	31
NS(=O)(=O)c1ccc(N=NN2CCCCC2)cc1	15	14	39*	46	.
CN1C(=O)/C(=C/C=C2\SCCN2C)N(C)C1=S	18	32	-1	71	66*
N#Cc1ccccc1OCC(=O)Nc1ccc2c(c1)OCO2	.	.	3	.	65*
Cc1oc(-c2ccc3c(c2)OCCO3)cc1C(=O)O	-72*	-73	6	-51	.
CCn1c(O)c(/C=C/C=C/C=Nc2ccccc2)sc1=S	-10	0	6	17	.
CC(=C\c1ccccc1)/C=C1/SC(=S)N(CCC(=O)Nc2ccccn2)C1=O	-91*	-93	.	.	.
O=C(N/N=C/c1cc(Cl)ccc1O)c1ccccc1Br	4	8	29	-4	.
O=C(Nc1ccc2c(c1)OCO2)N[C@H]1CC[C@@H](CCNC(=O)C2CCCCC2)O[C@@H]1CO	.	.	.	.	7
COC(=O)c1ccccc1NC(=O)c1nc(S(=O)(=O)Cc2ccccc2)ncc1Cl	27	28	-9	-93	-59
CNc1ccc(-c2cccc(CO)c2)cn1	.	.	11	.	41*
Cc1cccc(C)c1OCc1cc(C(=O)N2CCN(c3ccc(F)cc3)CC2)no1	63	70*	1	65	45*
C=CCn1c(C)cc(C(=O)COC(=O)CNC(=O)c2ccccc2)c1C	-82*	-84	0	4	.
CCOC(=O)Nc1ccc2c3c(cccc13)-c1ccccc1-2	.	.	10	11	46*
Cc1nnc(N/N=C\c2ccc(-c3ccccc3[N+](=O)[O-])o2)n1N	36	80*	1	0	.
C=CCn1c(C)cc(C(=O)CSc2nnc(NC(C)C)s2)c1C	-59*	-66	.	-3	.
CCNC(=O)[C@@H]1[C@@H](CO)[C@@H]2Cn3c(ccc(-c4ccc(F)cc4)c3=O)[C@H]1N2Cc1ccccc1F	.	.	.	.	4
CCC(=O)N(C)C[C@@H]1Oc2cc(C#CCOC)ccc2S(=O)(=O)N([C@@H](C)CO)C[C@H]1C	.	.	.	.	-8
CC(=O)Nc1cccc(N/C=C(\C=O)c2nc3ccccc3o2)c1	-2	4	27	1	58*
CCC(=O)N1[C@H](CO)[C@@H]2c3ccccc3N(C(=O)c3cccc(OC)c3)C[C@@H]21	.	.	.	.	-5
Cc1nnc(N/N=C/c2c(Cl)cccc2Cl)n1N	17	17	-2	-2	-1
COCCNC(=O)C[C@H]1CC[C@@H](NC(=O)NC2CCCC2)[C@H](CO)O1	.	.	.	.	4
COc1cccc(NC(=O)Nc2cc(C)ccc2OC)c1	-5	-8	7	4	.
Cc1ccc(-n2cc(CNCCc3cscn3)c(-c3ccc(F)cc3)n2)cc1	16	7	2	-45	.
CC1(C)CC(=O)c2sc(NC(=O)c3ccccc3)nc2C1	17	54*	.	.	.
